From PubChem BioAssay (Tox21)
The source made the active and inactive calls. Where a call stands in place of a potency, no number is given. Calls come from the whole dose curve.

Experiment: G protein-coupled receptor (GPCR) small molecule agonists, calcium flux assay: HEK293 wild type cell line counter screen (AID 1920065)
Conditions: HEK293 WT calcium flux, fluorescence, agonist mode; series mostly up to 57.6 µM
From the text: U.S. Tox21 Program National Center for Advancing Translational Sciences [NCATS] Division of Preclinical Innovation [DPI] U.S. Environmental Protection Agency [EPA] National Institutes of Environmental Health Sciences [NIEHS] National Toxicology Program [NTP] U.S. Food and Drug Administration [FDA] Assay overview: The increased intracellular calcium release that occurred upon G protein-coupled receptor (GPCR) activation led to the frequent use of calcium flux assays to detect GPCR activation. For the purpose of studying and screening compounds that may activate GPCR, receptor-overexpressing models were typically generated using Hek293 wild-type (WT) cells. In order to eliminate the compounds that may have induced calcium release for non-specific activation, a counter-assay utilizing calcium flux on Hek293 WT cells was performed. The data were formulated in order to serve as a control for any calcium flux detection utilizing Hek293 cells with either GPCR overexpression or gene modification. The procurement of Hek293 WT cells from ATCC. Fluorescence intensity can be utilized to determine the activation of the compound in a calcium flux assay. As a counter control, this cell line was utilized to screen the Tox21 10K compound library.
Assay Protocol Summary: Hek293 cells were dispensed at 1500cells/4uL/well in 1536-well black wall/clear bottom plates using a multidrop dispenser. After the assay plates were incubated at a 37 C/5% CO2 incubator for 18 hours, 4 uL of Calcium Dye Solution was added to each well. The plates were incubated at 37 C for 1 hour. For agonist mode, 23 nL of compounds dissolved in DMSO, positive control (ATP) or DMSO only was transferred to the assay plate by a pin tool station. The fluorescence intensity in the plates was measured using FDSS 7000EX kinetic plate reader with a filter set of Ex/Em=480/540 for 3 min at 1 sec intervals. Each test compound was measured at 15 concentrations and in triplicates.
In the case of `C[Si]1(C)O[Si](C)(C)O[Si](C)(C)O[Si](C)(C)O1`, the Potency is reported as “inactive”. In the case of `Cc1occc(=O)c1O`, the Potency is reported as “inactive”. In the case of `CN(C)Cc1cc(CN(C)C)c(O)c(CN(C)C)c1`, the Potency is reported as “inactive”. With `c1ccc2c(c1)Cc1ccccc1-2` the Potency was “inactive”. In the case of `NC(N)=S`, the Potency is reported as “inactive”. In the case of `CCNc1ccccc1`, the Potency is reported as “inactive”. For `COc1ccc(C)cc1N`, the Potency was “inactive”. For `O=c1n(CC2CO2)c(=O)n(CC2CO2)c(=O)n1CC1CO1` (stereo not given), the Potency was “inactive”. For `CC(=O)C1=C(C)[C@@H]2C[C@@]3(C1)[C@H](C)CC[C@H]3C2(C)C`, the Potency was “inactive”. With `CCCCCCCCCC(=O)OC` the Potency was “inactive”. With `O=NO` the Potency was “inactive”. For `c1ccc2cc(Nc3ccc(Nc4ccc5ccccc5c4)cc3)ccc2c1`, the Potency was “inactive”. For `COc1ccc2[nH]cc(CCNC(C)=O)c2c1`, the Potency was “inactive”. In the case of `CCCC[P+](CCCC)(CCCC)CCCC`, the Potency is reported as “inactive”. For `CCc1cc(C(N)=S)ccn1`, the Potency was “inactive”. With `C=C(C#N)C(=O)OCC` the Potency was “inactive”. For `O=C(O)CS`, the Potency was “inactive”. With `Nc1ccc(S(=O)(=O)Nc2cnc3ccccc3n2)cc1` the Potency was “inactive”. In the case of `O=C1C(c2[nH]c3ccccc3c2O)=Nc2ccccc21`, the Potency is reported as “inactive”. With `CN1C(=O)CC[C@H]1c1cccnc1` the Potency was “inactive”. For `CC(C)(N)CO`, the Potency was “inactive”. In the case of `CC(=O)Oc1ccccc1C(=O)O`, the Potency is reported as “inactive”. With `Cc1cc(CC(=O)O)n(C)c1C(=O)c1ccc(Cl)cc1` the Potency was “inactive”. For `c1ccc2[nH]cnc2c1`, the Potency was “inactive”. With `O=C(OCCOCCOC(=O)c1ccccc1)c1ccccc1` the Potency was “inactive”. In the case of `CCCCCCCCCC(=O)O`, the Potency is reported as “inactive”. In the case of `O=C(Oc1ccccc1)c1ccccc1O`, the Potency is reported as “inactive”. In the case of `Cc1cc(C(C)(C)C)c(O)c(C(C)(C)C)c1`, the Potency is reported as “inactive”. With `O=S(=O)(O)c1ccc2nc(-c3ccccc3)[nH]c2c1` the Potency was “inactive”. For `O=C(Nc1ccccc1SSc1ccccc1NC(=O)c1ccccc1)c1ccccc1`, the Potency was “inactive”. For `Cc1ccc(O)c(-n2nc3ccccc3n2)c1`, the Potency was “inactive”. In the case of `CC(C)=CCl`, the Potency is reported as “inactive”. In the case of `O=C(O)CCCCC(=O)O`, the Potency is reported as “inactive”. For `CC(C)=CCC/C(C)=C\CO`, the Potency was “inactive”. In the case of `COCCCN`, the Potency is reported as “inactive”. In the case of `CC1(C)OC(=O)NC1=O`, the Potency is reported as “inactive”. In the case of `O=c1[nH]c(=O)n([C@H]2C[C@H](O)[C@@H](CO)O2)cc1Br`, the Potency is reported as “inactive”. For `O=[Se](O)O`, the Potency was “inactive”. With `C=CC(=O)OCCCCCCCC(C)C` the Potency was “inactive”. With `CCCCCCCCCCCCCCCC(=O)O` the Potency was “inactive”.
